Cycloheximide cs = Cycloheximide Counterscreen for Small Molecule Inhibitors of Shiga Toxin | 300,000 compounds, 12% hits | AID 2314, 2010 | cell reporter, cycloheximide protein synthesis inhibition counterscreen | max response, %; in the data active = max response mostly above about 13%, no sharp cut-off; inactive = mostly below about 14%; note: read at 38.3 µM for the half of the compounds with a filed dose
Pf growth 96h = Primary qHTS for delayed death inhibitors of the malarial parasite plastid, 96 hour incubation; P. falciparum luciferase reporter growth, 96 h; Potency, µM (titrated, usually from 28.7 µM), actives largely listed as inhibitors; 320,000 compounds, 6.9% hits; AID 504834, 2011
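Two-generation exposure (96 h) targets delayed-death phenotype. Reporter parasites carrying integrated firefly luciferase, in red cells at 2% hematocrit and 0.05% parasitemia final, kept at 37 C, 5% CO2; luminescence loss indicates inhibition.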
Pf growth 48h = Primary qHTS for delayed death inhibitors of the malarial parasite plastid, 48 hour incubation | 310,000 compounds, 5.9% hits | Potency, µM (doses to about 28.7 µM), usual class: inhibitors | AID 504832, 2011 | P. falciparum luciferase growth in erythrocytes, 48 h
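Parasite viability was followed by luminescence of a genomically integrated firefly luciferase. Cultures held 0.1% parasitemia at 2% hematocrit (final), incubated under 5% CO2 at 37 C.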
HCV inhibitor = qHTS Assay for Inhibitors of Hepatitis C Virus (HCV) | Potency, µM (highest dose often 41.8 µM), usual class: inhibitors | 340,000 compounds, 3.4% hits | Huh7.5.1 HCVcc-Cre infection, luciferase reporter, 44 h
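Seed cells (1,000/well) for 4 h; treat with compound and infect with HCVcc-Cre, moi about 0.5. Incubate 44 h, then detect luciferase activity.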
Shiga toxin inh = A qHTS for Small Molecule Inhibitors of Shiga Toxin. Vero cells, Shiga toxin protein synthesis inhibition reporter. inhibition, % at 38.7 µM. 290,000 compounds, 9.2% hits. AID 2315, 2010; in the data active = inhibition mostly above about 28%, no sharp cut-off; inactive = mostly below about 43%
HCMV antiviral = qHTS Assay for inhibitors of the human cytomegalovirus (HCMV); activity change, negative = inhibition, % at 57.5 µM; HFF cells, HCMV-luciferase reporter, 72 h; active compounds read low; 410,000 compounds, 4.5% hits; AID 1259415, 2018; in the data active = activity change below about -60%; inconclusive = no clear call, values can overlap the other calls; inactive = above about -39%
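Two-dose cell screen: HFF monolayers treated with compounds and infected with luciferase-expressing HCMV at 1 PFU/cell, 72 h at 37C, then lysed for luciferase measurement.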
A number is an active result; 0 = inactive; ? = inconclusive; - = no result shown; + = active, no number; [ ] = remark or other dose. This is a sample that favours compounds with a hit; in the whole collection about 21% have one here. Unless noted, calls come from the whole dose curve; as a rule, active = well fitted inhibition curve with a large enough effect; inconclusive = small, poorly fitted or top-dose-only effect, or another doubt; inactive = no such curve, though single readings can be large or run the other way.

SMILES	Cycloheximide cs	Pf growth 96h	Pf growth 48h	HCV inhibitor	Shiga toxin inh	HCMV antiviral
Cc1sc2nc(CSc3nc4ccccc4s3)[nH]c(=O)c2c1C	21.2	0	0	-	0	0
CCOC(=O)NNC(=O)C1CCC(C)CC1 (stereo unspecified)	0	0	0	0	0	0
O=C(O)Cc1ccc(-n2cccc2)cc1	0	0	0	0	0	0
O=C(OCC(=O)N1CCN(C(=O)c2ccco2)CC1)c1ccccc1	29	0	0	0	78	0
CCN(CC)CCOC(=O)c1ccc(NC(=O)C(C)NC(=O)C23CC4CC(CC(C4)C2)C3)cc1 (stereo unspecified)	0	12µM	0	0	0	-64
Cc1ccc2[nH]c(-c3ccc(Cl)cc3)c(C#N)c2c1	-	-	-	-	-	0
CCOC(=O)N/N=C(\C)c1ccc(C)c([N+](=O)[O-])c1	16	0	0	0	0	0
OCc1ccnc2c(O)cccc12	0	?	2.33µM	?	0	0
CC1(C)CC(N2CCCC2)=CC(=[N+]2CCCCCC2)C1	0	0	?	?	0	-97.6
Cc1nc(NC(=S)NC(=O)c2ccccc2)sc1C(=O)N(C)C	22	0	-	0	0	0
Cc1ccccc1-c1nnc(-c2ccc(Cl)cc2)o1	58	0	-	0	104	0
COc1ccccc1NC(=O)C(Cc1ccccc1)NS(=O)(=O)c1ccc2c(c1)c(=O)n(C)c(=O)n2C (stereo unspecified)	-	-	-	-	-	0
Cc1cc(C)cc(Oc2cc(NC(=O)c3cn(C)nc3C)cc([N+](=O)[O-])c2)c1	0	8.3µM	-	0	0	0
COc1ccc(-c2noc(CN(C)Cc3ccccc3)n2)c(OC)c1OC	14.6	3.7µM	0	?	0	0
S=C(N/N=C/c1ccc2ncccc2c1)Nc1ccccc1	35	0	0	0	66	0
O=C(CSc1ncccn1)N1CCCCCC1	-	-	-	0	-	0
O=c1[nH]c(=O)n(Cc2ccco2)c(O)c1C=NCc1ccc2c(c1)OCO2	0	?	0	0	0	0
COc1cc(/C=N/NS(=O)(=O)c2ccc(C)cc2)ccc1OCc1ccc(C(=O)O)cc1	42.2	0	0	0	145.6	0
S=C(NCc1ccc(Cl)cc1)Nc1ccccc1	0	0	0	0	0	-66.5
Nc1nc(N)c2cc(Sc3ccc(Cl)cc3)ccc2n1	-	-	-	-	-	-76.9
COc1ccc(NC(=O)C2CCN(C(=O)c3ccc(OC)cc3)CC2)cc1	0	?	-	0	0	0
Cc1c(C(=O)Nc2ccccn2)sc2nc3n(c(=O)c12)CCC3	43.2	0	0	0	76.6	0
CCN(c1ccc(OC)cc1)S(=O)(=O)c1cc(-c2cc(C)no2)ccc1C(C)C	0	0	?	13µM	0	0
CC(=O)Nc1ccc(NC(=O)c2cc(C)nn2-c2ccccc2)cc1	0	0	0	0	0	0
COc1ccc2c(c1)NC(c1cccnc1)=NC(c1ccc(F)cc1)=N2	-	-	-	-	-	0
SMILES	Cycloheximide cs	Pf growth 96h	Pf growth 48h	HCV inhibitor	Shiga toxin inh	HCMV antiviral
COc1ccc(C(=O)NCc2ccccc2CN2CCCC2)cc1S(=O)(=O)Nc1ccc(C)cc1	-	4.1µM	10µM	?	-	0
O=Cc1ccc(OCc2cccc(C(F)(F)F)c2)cc1O	0	0	0	0	0	0
COc1cc(NC(=O)c2ccc(NC(=O)N3CCSc4ncccc43)cc2)cc(OC)c1	-	-	-	-	-	0
CN(CC(=O)Nc1c(Cl)cccc1Cl)C(=O)CNC(=O)c1ccc2ccccc2c1	-	0	0	0[8.37 µM]	-	0
COc1ccc2[nH]c(=O)c(CN(Cc3nnnn3Cc3ccco3)C3CCCCC3)cc2c1	0	5.2µM	?	?	0	0
CCCOc1ccc(CCc2n[nH]c(=S)n2-c2ccccc2)cc1	0	0	0	0	0	0
CC(=O)SC1CC2=CC(=O)CCC2(C)C2CCC3(C)C(CCC34CCC(=O)O4)C12 (stereo unspecified)	0	0	0	?	0	-63
CCOC(=O)N1CCN(C(=O)CCSc2ccc(C)cc2)CC1	8.6	-	0	0	+	0
Cc1ccc2ccc(C(Nc3ccccn3)c3ccccc3)c(O)c2n1 (stereo unspecified)	0	0	-	?	0	0
c1ccn2cc(CSc3nnc4ccccn34)nc2c1	57	0	-	0	120	0
CNc1ncnc2c1ncn2[C@@H]1O[C@H](CO)[C@@H](O)[C@H]1O	-	0	?	0	-	0
O=c1c2c([nH]n1-c1ccccc1)CCSC2	0	0	0	0	0	?
COc1ccccc1CN1CC(C(=O)N(C)Cc2ccc(C)o2)CCC1=O (stereo unspecified)	22	0	0	0	0	0
CC(=O)N1CCc2cc(S(=O)(=O)NC(CC(C)C)C(=O)N3CCCC3)ccc21 (stereo unspecified)	0	12µM	0	0	0	0
Cc1cc(C)cc(-n2ncc3c2CCCC3NC(=O)c2ccccc2N2CCOCC2)c1 (stereo unspecified)	0	0	?	0	0	0
COC(=O)c1c(C)oc(C)c1S(=O)(=O)NCc1cccs1	0	0	0	0	0	-60.3
CCOC(=O)C(CCc1ccccc1)NC1CCc2ccccc2N(CC(=O)O)C1=O (stereo unspecified)	0	12µM	9.5µM	-	0	-
O=C(/C=C/c1ccccc1[N+](=O)[O-])NNC(=O)c1ccncc1	-	0	0	0	-	0
CCN(CC)c1ccc(-c2nc(-c3ccccc3C)no2)cc1[N+](=O)[O-]	-	-	-	-	-	0
COc1ccc(OC)c2sc(NC(=O)CCS(=O)(=O)c3ccccc3)nc12	-	-	-	?	-	0
CCOC(=O)C1CCN(C(=O)c2cccnc2Oc2ccccc2)CC1	0	0	0	0	0	0
O=C1CN(c2ccccc2)C(=S)N1C(=O)c1ccc(Br)cc1	43	?	0	0	96	0

Compound activity from PubChem BioAssay.
